Compound activity as filed in PubChem.
A selection: hits, their analogues and other compounds. The true share with any hit is near 9.4%.
Pf growth 48h: P. falciparum growth inhibition at 48 hours (one generation). P. falciparum luciferase growth in erythrocytes, 48 h. actives 5.9% (n = 310,000). Potency, µM (highest dose often 28.7 µM), without a hit: top-dose activity change, negative = inhibition, most hits filed as inhibitors; note: % is set by controls: 0 for no effect and ±100 for the full control effect
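Erythrocytes infected with P. falciparum carrying an integrated firefly luciferase reporter (2% hematocrit, 0.1% parasitemia final) were exposed to compounds in RPMI 1640 with 0.5% Albumax at 37 C, 5% CO2. Growth inhibition was scored as reduced luminescence.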
Pf growth 96h: inhibits malaria parasite growth, 96 h; actives 6.9% (n = 320,000); P. falciparum luciferase reporter growth, 96 h; AID 504834; Potency, µM (highest dose often 28.7 µM), for inactives: top-dose activity change, negative = inhibition, actives largely listed as inhibitors; note: % is set by controls: 0 for no effect and ±100 for the full control effect
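Parasite growth measured via integrated firefly luciferase reporter in P. falciparum. Infected erythrocytes at 2% hematocrit, 0.05% parasitemia final were treated 96 hours at 37 C under 5% CO2, and luminescence was read.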
AMA1 RON2 block: disrupts binding of P. falciparum AMA1 to RON2; AlphaScreen AMA1-biotinylated RON2 peptide binding; Potency, µM (series often up to 58.2 µM), for the others: top-dose activity change, negative = inhibition, actives largely listed as inhibitors; actives 0.2% (n = 360,000);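 note: 0% = vehicle wells and -100% = peptide control; nearly all actives have a fitted effect of over 45% in size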
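AMA1 (3D7) with his tag at 25 nM final met compounds first, then biotinylated RON2 peptide at 25 nM; detection used donor plus acceptor beads, 10 µg/mL apiece, read by AlphaScreen after 30 min at room temperature.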
SARS PLpro yeast: SARS-CoV PLP inhibition in yeast. S. cerevisiae expressing SARS-CoV PLpro, growth rescue. Potency, µM (doses to about 32.9 µM), inactives show at the highest dose activity, positive = growth rescue, usual class: activators. actives 0.19% (n = 330,000). AID 485353; calls by dose curve; note: 0% is about no effect; nearly all actives have a fitted effect of over 55% in size
An asterisk follows results filed as active; u = inconclusive; x = not tested or not shown. Unless noted, calls come from the whole dose curve; as a rule, active = well fitted curve in the direction sought with a large enough effect; inconclusive = small, poorly fitted or top-dose-only effect, or another doubt; inactive = no such curve, though single readings can be large; an effect the other way counts as inactive or inconclusive. Potency is the fitted concentration of half-maximal effect.

SMILES	Pf growth 48h	Pf growth 96h	AMA1 RON2 block	SARS PLpro yeast
CCn1c(=O)c2sccc2n2c(CCCC(=O)NC3CCN(Cc4ccccc4)CC3)nnc12	11%	13µM*	-12%	0%
O=C1C(Cl)=C(N2CCCC2)C(=O)N1c1ccccc1F	-2%	2.6µM*	30%	2%
Fc1ccc(N/N=C/c2cccnc2)c(F)c1	13%	-18%	2%	-3%
Cc1ccc(Sc2c(C)nn(C(=O)CNS(=O)(=O)c3ccc(F)cc3)c2C)cc1	9%	u	4%	0%
CCn1c(SCC(=O)Nc2ccccc2-c2ccccc2)nnc1-c1ccoc1C	u	12µM*	-10%	-12%
O=C(/C=C/c1c(Cl)nc2ccccn12)N1CCCCC1	70%	111%	4%	-1%
COc1ccc(C2c3[nH]c4ccccc4c3C[C@H]3C(=O)N(CCCO)CC(=O)N23)cc1OC (stereo partly specified)	-18%	-11%	-2%	2%
CC1=NN(C(N)=S)C(=O)C1N=Nc1ccccc1C (stereo unspecified)	u	0%	29%	-13%
COc1cc(C2SCC(=O)N2Cc2ccccc2)ccc1O (stereo unspecified)	2%	9.3µM*	-6%	-2%
COc1ccc(NC(=O)Nc2ccc3c(c2)C(=O)N([C@H](C)CO)C[C@H](C)[C@H](CN(C)Cc2ccc(C(=O)O)cc2)OCCCC[C@@H](C)O3)cc1	x	x	-10%	x
O=C(NC1CCN(C(=O)Nc2cccc(F)c2)CC1)C1CCCCC1	-4%	12µM*	-8%	1%
COc1cccc(NC2=C(NCCO)C(=O)c3ccccc3C2=O)c1	-28%	-13%	u	-3%
CC(C)OCCCN1C(=O)c2[nH]nc(-c3ccccc3O)c2C1c1cccc(Cl)c1 (stereo unspecified)	4.1µM*	-20%	73%	-8%
CCC(C)(C)NC(=O)C(c1ccc(F)cc1)N(Cc1cccs1)C(=O)c1cnccn1 (stereo unspecified)	-56%	u	-2%	-1%
COc1ccc(CCNC(=O)c2nnn(-c3cc(C)cc(C)c3)c2N)cc1OC	u	3.7µM*	5%	-3%
O=C1N=c2ccccc2=C1c1sc(=S)n(NC(=O)c2cccc(O)c2)c1O	-1%	1.9µM*	13%	1%
CC1CCN(S(=O)(=O)c2ccc(NC(=O)N3c4ccccc4Sc4ccccc43)cc2)CC1	u	u	-1%	4%
COc1ccc(CCNC(=O)Cn2cccc2C(=O)c2ccccc2C)cc1OC	-27%	9.3µM*	-5%	-9%
COc1cccc(OC)c1OCCCCN1CCCC1	77%	u	-3%	0%
COc1ccc2c(c1)c(C(=O)CN1CCC3(CC1)OCCO3)c(C)n2C	-10%	u	-1%	0%
O=C1C(C=NC2CC2)=C(O)c2ccccc21	x	13µM*	-5%	-5%
CC1(C)CCC(=O)N2CC[C@H]3C[C@H](OC(=O)Nc4ccccc4)C[C@@H]1[C@H]32	130%	50%	19%	-11%
O=C(N/N=C\c1c(O)ccc2ccccc12)c1ccc(O)cc1	u	65%	126%	13µM*
O=C(O)CCC(=O)N1CCc2cc(S(=O)(=O)N3CCN(c4ccc(F)cc4)CC3)ccc21	x	15µM*	14%	11%
CC(=O)c1ccc(N2CCN(C(=O)c3ccc4ccccc4n3)CC2)cc1	22%	-1%	10%	1%
SMILES	Pf growth 48h	Pf growth 96h	AMA1 RON2 block	SARS PLpro yeast
CCOC(=O)C1(CCCc2ccccc2)CCN(Cc2nccn2CC)CC1	10µM*	u	6%	0%
O=C(Nc1ccc(F)cc1)N1CCOCC1	20%	u	-1%	9%
CCOC(=O)N1CCN(C2=C(NS(=O)(=O)c3ccc(C)cc3)C(=O)c3ccccc3C2=O)CC1	8.3µM*	3.3µM*	u	-3%
COc1ccc2nc(NC(=O)c3ccc(F)cc3)sc2c1	79%	u	1%	-3%
Cc1ccc2c(cnn2C(=O)CCC(=O)NCc2cccc(Br)c2)c1	18%	2.6µM*	-1%	-8%
Cc1ccccc1NS(=O)(=O)c1ccc2[nH]cc(C(=O)N3CCCCC3)c(=O)c2c1	u	7%	x	-8%
O=C(O)C1C2C=CC(C2)C1C(=O)NCc1cccs1 (stereo unspecified)	-1%	4.1µM*	0%	0%
O=C(CNc1cccc(S(=O)(=O)N2CCCC2)c1)Nc1ccc(F)c(F)c1	1.5µM*	1.3µM*	-3%	-1%
COc1ccc(N2CCN(c3nc4c(c(=O)[nH]c(=O)n4C)n3Cc3cccc(C)c3)CC2)cc1	10µM*	48%	0%	2%
COc1cccc(-n2nnnc2SCC(=O)Nc2ccccc2OC)c1	18%	9.3µM*	1%	0%
CCN(CC)CCOC(=O)c1ccc(NC(=O)CCCN2C(=O)/C(=C/c3cccs3)SC2=S)cc1	5.2µM*	u	u	-3%
O=C(Nc1cccc(S(=O)(=O)N2CCCC2)c1)c1cc(S(=O)(=O)N2CCOCC2)ccc1F	9.3µM*	u	0%	7%
CN(C)CCC#CC1(O)c2ccccc2-c2ccccc21	12%	58%	-2%	-8%
Cc1ccc(NC(=O)COC(=O)c2ccc(CN3CCCC3=O)cc2)cc1C	5%	1%	11%	0%
CCOC(=O)CC(c1ccc(N)cc1)n1c(C)ccc1C (stereo unspecified)	u	u	4%	-2%
O=C(CSc1ccc(Cl)cc1)Nc1cccc(-c2nc3ccccc3[nH]2)c1	3.7µM*	u	-16%	14%
CCN(C(C)=O)N(CC)c1nc(Cl)nc(NC(C)C)n1	-16%	u	17%	7%
COc1cccc(NC(=O)CNCc2ccccc2)c1	33%	16%	-3%	7%
CCc1ccc(CN(C)CC(O)COc2cccc3ccccc23)cc1 (stereo unspecified)	0%	u	-15%	-15%
CCOc1ccc(NC(=O)CN2C(=O)NC(C)(c3ccc(OC(F)F)cc3)C2=O)cc1 (stereo unspecified)	1µM*	u	-17%	7%
O=C(CCn1cnnn1)NC1CCCN(Cc2ccccc2F)C1 (stereo unspecified)	10%	13µM*	-9%	-1%
CN(C)C(=O)CCc1ccc2c3c([nH]c2c1)[C@]1(CCc2ccccc2)[C@@H](C(=O)N2CCCCC2)C[C@H](CC(=O)NCc2cccc(C(F)(F)F)c2)C(=O)N1CC3	x	x	-8%	9%
Cc1ccc(S(=O)(=O)c2c(N)n(CCC(C)C)c3nc4ccccc4nc23)cc1	x	13µM*	20%	1%
CCOC(=O)c1cc2c(N)c(C(=O)c3cc(C#N)c(SC)nc3C)sc2nc1C	16%	-3%	3%	0%
